We go through eleven molecules from PubChem BioAssay (NCATS).

Assay [1] addresses DNA repair nuclease/redox regulator APEX1 (Homo sapiens) (UniProt P27695). Description: qHTS Validation Assay for Inhibitors of the Human Apurinic/apyrimidinic Endonuclease 1 (APE1) (AID 1705; also: potency is read from the fitted curve at half-maximal effect). An outline of the steps: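 qHTS, 1536-well. APE1 + cpd 15 min RT → 50 nM TAMRA/BHQ-2 THF-abasic dsDNA substrate → kinetic fluorescence, 3 reads/60 s; delta(read3−read1) = reaction progress. No-enzyme buffer = negative control.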
On the technique in general: In qHTS, concentration-response curves come from the screen itself.

Assay [2] is described as follows: Counterscreen for APE1 Inhibitors: Fluorescent Dye Displacement Validation Assay (AID 1707). An outline of the steps: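 Compounds are scored by their ability to displace Thiazole Orange (250 nM) from a 50 nM TAMRA-tagged duplex bearing a tetrahydrofuran abasic site. Buffer is 50 mM Tris-HCl pH7.5, 50mM NaCl, 2 mM MgCl2, 0.01% Tween-20.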
Background: A counterscreen serves to expose hits that act by an unwanted route or on another target.

Assay [3] can be described thus: qHTS for differential inhibitors of proliferation of Plasmodium falciparum line 7G8 (AID 1815).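 Also: parasite growth measured after three days of incubation.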 Also: potency is read from the fitted curve at half-maximal effect.
Assay [4] can be described thus: qHTS for differential inhibitors of proliferation of Plasmodium falciparum line GB4 (AID 1816).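 Also: parasite growth measured after 72 h incubation.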 Also: potency is read from the fitted curve at half-maximal effect. As to conditions: Potency: Plasmodium falciparum GB4 proliferation inhibition.
A short description of assay [5]: qHTS for differential inhibitors of proliferation of Plasmodium falciparum line 3D7 (AID 1876). Also: potency is read from the fitted curve at half-maximal effect.
Assay [6] in a line: qHTS for differential inhibitors of proliferation of Plasmodium falciparum line D10 (AID 1877).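 Also: parasites grown with compound for 72 h before DNA staining.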 Also: potency is read from the fitted curve at half-maximal effect.
Assay [7] is described as follows: qHTS for differential inhibitors of proliferation of Plasmodium falciparum line Dd2 (AID 1882). Also: nearly all actives have a fitted effect of over 65% in size. Also: potency is read from the fitted curve at half-maximal effect. As to conditions: Potency: Plasmodium falciparum Dd2 proliferation inhibition. In a few lines:
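SYBR Green I DNA fluorescence read-out, ex 485/em 535 nm. Signals were normalized to 0.29 uM artemisinin and DMSO wells, then corrected using vehicle-only plates flanking each stack. Parasite growth ran 72 h in erythrocytes before lysis.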

A short description of assay [8]: qHTS for differential inhibitors of proliferation of Plasmodium falciparum line W2 (AID 1883).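 Also: parasites grown with compound for 72 h before lysis and staining.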 Also: potency is read from the fitted curve at half-maximal effect. As to conditions: Potency: Plasmodium falciparum W2 proliferation inhibition.
Assay [9] is described as follows: qHTS for differential inhibitors of proliferation of Plasmodium falciparum line HB3 (AID 1886).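 Also: parasites grown with compound for 72 h before SYBR Green readout.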 Also: potency is read from the fitted curve at half-maximal effect. As to conditions: Potency: Plasmodium falciparum HB3 proliferation inhibition.
Assay [10] addresses ATP-dependent DNA helicase Q1 (Homo sapiens) (UniProt P46063). Description: qHTS Validation Assay for Inhibitors of RecQ-Like Dna Helicase 1 (RECQ1) (AID 2353). Also: potency is read from the fitted curve at half-maximal effect. In a few lines:
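50 nM RECQ1T1 preincubated 15 min with compound in Tris pH 8.0 buffer with MgCl2, DTT, Tween-20 and 2.5 ug/ml poly(dI-dC); started with 200 nM TAMRA/BHQ-2 forked duplex and 2 mM ATP. Unwinding read as fluorescence (525/598 nm), two reads 2 h apart.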

For assay [11], the target named is RecQ-like DNA helicase BLM (Homo sapiens) (UniProt P54132). Description: qHTS Validation Assay for Inhibitors of Bloom's syndrome helicase (BLM) (AID 2364). Also: potency is read from the fitted curve at half-maximal effect. In a few lines: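 50 nM BLM preincubated 15 min at room temperature with compound in pH 8.0 Tris buffer containing 2.5 ug/ml poly(dI-dC); started with 200 nM TAMRA/BHQ-2 forked duplex and 2 mM ATP (final). Unwinding read as TAMRA fluorescence increase, two reads 2 h apart.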

Assay [12] can be described thus: Cytometric Cell-Based qHTS for Inhibitors of the mTORC1 Signaling Pathway in MEF (Tsc2-/-, p53-/-) Cells (AID 2660).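 Also: percent of cells above a phospho-rpS6 to PI ratio cutoff in each well; series mostly up to about 38 µM.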 In a few lines: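 Immunofluorescence qHTS of rpS6 Ser235/236 phosphorylation: MEFs (Tsc2-/-, p53-/-) treated 24 h, 37 C, in DMEM + 10% FBS. Alexa-488 signal normalized to PI count, referenced to rapamycin (7.5 nM) and DMSO; PI cell number recorded for viability.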

Assay [13] can be described thus: High Content Imaging Cell-Based qHTS for Inhibitors of the mTORC1 Signaling Pathway in MEF (Tsc2-/-, p53-/-) Cells (AID 2666).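 Also: percent of cells scored positive for phospho-rpS6 Ser235/236 immunostaining by imaging.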 An outline of the steps:
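Phospho-rpS6 (Ser235/236) immunofluorescence, normalized and scored as % positive cells using rapamycin and DMSO controls, was read in empty-vector Tsc2-/-, p53-/- MEFs after 24 h compound exposure at 37 C; propidium iodide counted cells.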

Assay [14] is described as follows: High Content Imaging Cell-Based qHTS for Inhibitors of the mTORC1 Signaling Pathway in MEF Cells (AID 2667).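 Also: Tsc2-/- p53-/- MEFs stably re-expressing wild-type Tsc2 exposed 24 h; series mostly up to about 38 µM.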 An outline of the steps:
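WT MEFs (Tsc2-/-, p53-/- re-expressing Tsc2), in DMEM + 10% FBS, were treated with compound for 24 h at 37 C. Cells were then fixed and stained for phospho-rpS6 Ser235/236 with propidium iodide as cell count. Values are % positive cells, with thresholds set against rapamycin-treated cells.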

In assay [15] the target is Ferritin light chain (Equus caballus) (UniProt P02791). Description: qHTS Validation Assay for Identification of Novel General Anesthetics (AID 2323). Also: series mostly up to about 77 µM. In a few lines: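 Fluorescence at 535 nm (excitation 380 nm) reported loss of 1-AMA binding to horse-spleen apoferritin (10 uM) in PBS with 50% saturated 1-aminoanthracene, after 10 min room-temperature incubation with compound; values from Hill fits of normalized response.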

The nature of assay [16]: qHTS Assay for Modulators of Human Peripheral Myelin Protein 22 (PMP22) Expression/Activity (AID 1967; active = well fitted curve in the direction sought with a large enough effect in the signal ratio; the % refers to the signal ratio). In a few lines:
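Luminescence ratio of Pmp22 promoter-driven green luciferase to EF-alpha-driven red luciferase, in engineered mouse MSC80 Schwann cells, served as read-out. Compounds were incubated 24h; untreated cells defined 0% Activity; curves were classified by r2, magnitude and activity.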

Molecules are shown by their SMILES. Inconclusive results are not listed. Active and inactive are the calls of the source. Unless noted, calls follow the shape of the dose curve; as a rule, active = well fitted curve in the direction sought with a large enough effect; inconclusive = small, poorly fitted or top-dose-only effect, or another doubt; inactive = no such curve, though single readings can be large; an effect the other way counts as inactive or inconclusive.

RecQ-like DNA helicase BLM (Homo sapiens), sequence (P54132 whole entry, looked up): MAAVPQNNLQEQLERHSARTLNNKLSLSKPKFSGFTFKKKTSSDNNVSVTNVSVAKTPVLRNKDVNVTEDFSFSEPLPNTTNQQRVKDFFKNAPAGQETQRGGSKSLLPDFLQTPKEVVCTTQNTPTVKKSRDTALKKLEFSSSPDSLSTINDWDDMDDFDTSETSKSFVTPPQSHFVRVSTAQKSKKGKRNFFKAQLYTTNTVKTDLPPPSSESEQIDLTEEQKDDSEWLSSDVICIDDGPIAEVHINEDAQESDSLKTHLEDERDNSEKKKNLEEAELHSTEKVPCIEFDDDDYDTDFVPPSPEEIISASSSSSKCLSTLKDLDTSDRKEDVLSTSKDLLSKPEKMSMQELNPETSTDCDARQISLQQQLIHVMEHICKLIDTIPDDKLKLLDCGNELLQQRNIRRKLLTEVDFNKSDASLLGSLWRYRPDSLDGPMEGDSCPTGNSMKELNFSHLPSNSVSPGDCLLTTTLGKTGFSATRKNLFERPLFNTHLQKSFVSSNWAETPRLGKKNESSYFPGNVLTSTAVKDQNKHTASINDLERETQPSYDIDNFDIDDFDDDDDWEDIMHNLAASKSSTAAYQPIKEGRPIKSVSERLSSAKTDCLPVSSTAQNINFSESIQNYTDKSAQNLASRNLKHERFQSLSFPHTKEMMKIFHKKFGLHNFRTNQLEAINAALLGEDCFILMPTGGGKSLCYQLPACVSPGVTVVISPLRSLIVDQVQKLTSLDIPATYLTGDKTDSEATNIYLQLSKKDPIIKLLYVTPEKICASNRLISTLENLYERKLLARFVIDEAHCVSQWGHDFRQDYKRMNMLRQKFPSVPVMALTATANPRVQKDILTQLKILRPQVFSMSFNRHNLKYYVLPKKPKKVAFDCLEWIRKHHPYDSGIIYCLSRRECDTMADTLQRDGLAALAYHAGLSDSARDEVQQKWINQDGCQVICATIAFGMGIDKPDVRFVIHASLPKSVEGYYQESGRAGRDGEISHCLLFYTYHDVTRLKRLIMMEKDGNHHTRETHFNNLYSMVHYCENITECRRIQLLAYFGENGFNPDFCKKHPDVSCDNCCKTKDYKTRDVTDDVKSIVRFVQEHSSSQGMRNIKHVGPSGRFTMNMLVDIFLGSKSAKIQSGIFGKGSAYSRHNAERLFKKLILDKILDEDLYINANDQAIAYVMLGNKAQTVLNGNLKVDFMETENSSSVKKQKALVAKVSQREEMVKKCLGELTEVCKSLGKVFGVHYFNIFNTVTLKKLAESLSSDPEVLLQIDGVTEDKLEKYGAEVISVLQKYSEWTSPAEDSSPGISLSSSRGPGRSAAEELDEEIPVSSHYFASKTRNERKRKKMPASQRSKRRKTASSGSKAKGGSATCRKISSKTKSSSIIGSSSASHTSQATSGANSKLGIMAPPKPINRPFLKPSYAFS
ATP-dependent DNA helicase Q1 (Homo sapiens), sequence (P46063 whole entry, looked up): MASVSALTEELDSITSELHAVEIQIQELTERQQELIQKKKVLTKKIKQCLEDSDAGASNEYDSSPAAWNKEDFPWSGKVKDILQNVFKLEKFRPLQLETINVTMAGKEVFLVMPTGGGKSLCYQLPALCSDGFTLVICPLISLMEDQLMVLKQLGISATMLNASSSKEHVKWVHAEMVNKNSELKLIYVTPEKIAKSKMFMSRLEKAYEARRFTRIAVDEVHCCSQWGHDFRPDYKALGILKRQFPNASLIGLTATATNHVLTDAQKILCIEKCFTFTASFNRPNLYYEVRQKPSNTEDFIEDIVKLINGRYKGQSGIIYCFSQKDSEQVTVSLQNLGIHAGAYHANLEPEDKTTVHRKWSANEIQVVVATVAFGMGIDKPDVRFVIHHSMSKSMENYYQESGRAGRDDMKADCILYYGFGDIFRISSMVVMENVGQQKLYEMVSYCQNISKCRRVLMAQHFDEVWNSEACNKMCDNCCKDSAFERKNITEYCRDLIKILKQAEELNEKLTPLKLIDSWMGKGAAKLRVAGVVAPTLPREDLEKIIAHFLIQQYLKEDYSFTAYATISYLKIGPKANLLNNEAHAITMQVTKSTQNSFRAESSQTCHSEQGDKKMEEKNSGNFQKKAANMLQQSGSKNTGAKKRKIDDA
DNA repair nuclease/redox regulator APEX1 (Homo sapiens), sequence (P27695 whole entry, looked up): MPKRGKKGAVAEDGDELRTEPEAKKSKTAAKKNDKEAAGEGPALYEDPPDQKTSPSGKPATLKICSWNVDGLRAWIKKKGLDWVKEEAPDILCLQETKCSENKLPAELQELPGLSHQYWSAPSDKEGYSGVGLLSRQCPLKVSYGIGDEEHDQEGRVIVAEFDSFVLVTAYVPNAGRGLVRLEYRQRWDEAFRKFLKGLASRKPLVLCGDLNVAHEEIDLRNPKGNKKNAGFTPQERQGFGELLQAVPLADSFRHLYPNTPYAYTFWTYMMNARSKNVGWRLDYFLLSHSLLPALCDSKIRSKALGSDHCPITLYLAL
Ferritin light chain (Equus caballus), sequence (P02791 2-175 limits assumed): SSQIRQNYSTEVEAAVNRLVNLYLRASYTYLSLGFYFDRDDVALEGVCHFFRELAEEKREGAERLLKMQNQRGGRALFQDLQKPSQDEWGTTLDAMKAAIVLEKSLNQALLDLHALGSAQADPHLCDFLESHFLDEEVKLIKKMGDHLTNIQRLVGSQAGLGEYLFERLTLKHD

As to `O=C(Nc1ccccc1)c1cc([N+](=O)[O-])ccc1Cl`, the Potency entry in assay [1], in assay [2], in assay [7], in assay [10], in [11] and in assay [13] was “inactive” throughout. Moreover, the Potency result in [14] was “inactive”. For the same molecule, the Potency in assay [3] was 8.91 µM (active); in [4] it was 11.2 µM (active); in assay [5], 11.2 µM (active); in assay [6] it was 11.2 µM (active); in assay [8], 12.6 µM (active); in [9], 10 µM (active). For the same molecule, in [12], the molecule was called inactive.

Turning to `Nc1ccn([C@@H]2O[C@H](CO)[C@@H](O)[C@@H]2O)c(=O)n1`, the Potency entry in assay [1], in assay [2], in assay [3], in assay [4], in assay [5] and in assay [6] was “inactive” each time. Also, the Potency entry in assay [7], in [8], in [9], in [10] and in [11] was “inactive” in each case.

For the molecule `COc1ccc(NC(=O)/C=C/c2ccc(Cl)cc2)cc1`, the Potency result in [1], in assay [2], in assay [15], in [10], in assay [13] and in [14] was “inactive” in each case. Further, the Potency is 10 µM (active) in [3]; 11.2 µM (active) in assay [4]; 11.2 µM (active) in assay [5]; 8.91 µM (active) in assay [6]; 10 µM (active) in assay [8]; 12.6 µM (active) in assay [9]. For the same molecule, in [12], the molecule was classed as inactive.

As to `CCCCCCCCCCCCCCCC(=O)OC(CC(=O)O)C[N+](C)(C)C` (stereo not drawn), the Potency entry in assay [1], in assay [2], in [3], in [4], in [6] and in assay [7] was “inactive” throughout. In addition, the Potency entry in [9], in assay [10], in assay [13] and in assay [14] was “inactive” each time. Further, the result in assay [16] and in assay [12] was inactive.

As to `COc1cc2c(CCNC(C)=O)c[nH]c2cc1Cl`, the Potency entry in assay [1], in [2], in assay [3], in assay [4], in [5] and in [6] was “inactive” each time. The Potency result in assay [7], in [15], in [10], in [13] and in assay [14] was “inactive” each time. Further, the molecule was called inactive in assay [16] and in assay [12].

For the molecule `C[C@@H](CN1CCC(Cc2ccccc2)CC1)[C@@H](O)c1ccc(O)cc1`, the Potency entry in [1], in assay [2], in assay [9], in assay [15], in assay [10] and in assay [11] was “inactive” each time. Also, the Potency result in assay [13] and in assay [14] was “inactive” throughout. For the same molecule, the figures for the Potency in assay [3], in assay [4] and in assay [8] were 10 µM (active), 14.1 µM (active) and 4.47 µM (active), respectively. The outcome in assay [16] and in [12] was inactive.

On to `CCCCCC(O)c1cccc(OCc2ccc3ccccc3n2)c1` (stereo not drawn), for which the Potency result in assay [1], in [2], in assay [10], in assay [13] and in [14] was “inactive” each time. The Potency in assay [3] is 6.31 µM (active); in assay [4], 10 µM (active); in assay [6], 15.8 µM (active); in assay [7], 7.94 µM (active); in assay [8] it was 6.31 µM (active); in [9] it was 12.6 µM (active).

Consider `C=C/C(C)=C/[C@@]1(C)SC(=O)C(C)=C1O`, for which the Potency in assay [1] was 1 µM (active); in assay [10], 8.91 µM (active). Moreover, the Potency result in assay [2], in assay [4], in assay [5], in assay [6], in assay [7] and in assay [8] was “inactive” throughout. Further, the Potency entry in assay [9] and in [15] was “inactive” in each case. In addition, the call in assay [16] was inactive.

On to `N#C/C(=C\c1ccc(O)c(O)c1)C(=O)c1ccc(O)c(O)c1`, for which the Potency in [1] was 0.282 µM (active); in assay [5] it was 10 µM (active); in assay [8] it was 12.6 µM (active); in assay [9], 12.6 µM (active); in assay [10], 0.282 µM (active); in assay [11] it was 8.91 µM (active). Further, the Potency entry in assay [2], in assay [13] and in assay [14] was “inactive” each time. Moreover, in [12], the result was inactive.

With `O=C(/C=C/c1ccc(O)cc1)c1ccc(O)cc1O`, the Potency entry in assay [1], in assay [2], in assay [15], in assay [10], in assay [13] and in [14] was “inactive” in each case. In addition, the Potency is 10 µM (active) in assay [3]; 7.94 µM (active) in [4]; 12.6 µM (active) in assay [6]; 10 µM (active) in [8]; 12.6 µM (active) in [9]. In assay [12], the result was inactive.

For the molecule `NC(N)=NC(=O)c1nc(Cl)c(N2CCCCCC2)nc1N`, the Potency result in assay [1], in assay [2], in [10], in [11], in assay [13] and in assay [14] was “inactive” each time. The Potency was 8.91 µM (active) in assay [3]; 12.6 µM (active) in assay [4]; 4.47 µM (active) in assay [5]; 7.94 µM (active) in [6]; 2.82 µM (active) in assay [8]; 7.94 µM (active) in assay [9]. The outcome in assay [12] was inactive.
